# Reference: the supplement of paper PMC10105736
# A number with no mark means an inactive call.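 Rule for the calls: active = MAPPIT score above the 99th percentile of random reference set scores in the same batch; inactive = at or below it.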
# B1: Vha16-1 (protein)
# chain: MSSEVSSDNPIYGPFFGVMGAASAIIFSALGAAYGTAKSGTGIAAMSVMRPELIMKSIIPVVMAGIIAIYGLVVAVLIAGALEEPSKYSLYRGFIHLGAGLAVGFSGLAAGFAIGIVGDAGVRGTAQQPRLFVGMILILIFAEVLGLYGLIVAIYLYTK
# B2: Dsp1 (protein)
# chain: MEHFHQIQQTIQHYQQQLAAQQQQQVQQQQLQQHQVVVQQNQQQAHQNSSNTTAGVGTQQLFTYKMASSFPNPATTMAQVVATSNAAGTTGYDYRLNMAQAAAAAAVPGSQWWYSAANQGQVDANTAAQLQHQQQQQQQQQQQQQQQHQQQQQMQQQQQQQNVINSASPMSRVKADAKPRGRMTAYAYFVQTCREEHKKKHPDETVIFAEFSRKCAERWKTMVDKEKKRFHEMAEKDKQRYEAEMQNYVPPKGAVVGRGKKRKQIKDPNAPKRSLSAFFWFCNDERNKVKALNPEFGVGDIAKELGRKWSDVDPEVKQKYESMAERDKARYEREMTEYKTSGKIAMSAPSMQASMQAQAQKAALLAAAAQQQHQQLEEQHDDDDGDGDDDENQ
# B3: ref(2)P (protein)
# chain: MPEKLLKITYQGAGPQKKINAYLRMPSQNYTILRREIELYLFQERQLPKCDVRTFWIDADKDEIEIVNQNDYEIFLAKCESNMHVQVAPLAPVEEPKATKQEGSSANAEAPSVDDPSNFTIHDAVECDGCGLAPLIGFRYKCVQCSNYDLCQKCELAHKHPEHLMLRMPTNNGPGMVDAWFTGPGLGRRSGRRSRGHCPFQETNQADPAGEPARDSRRERRQARRHAGVLTQFVEMMTNLPLNTTTATAPAEPQKPKAAEQTESPPQAEPTVTAEKAAESEAKPTEPKKVNTDQSVPRTEDPVTTPRSTQPTTPVINLDNISQIVPPEYMSAGIEILNNFSEMFSKIIDTTEGGDSGIFAPSTTPSAENKKPEEQGQSSGQSGASSANQSAVPSAAPSANQSNVPSANQSATPSISGSIPDAQLETEPLNPKPSETTTETEQERRRSDSLDPEWQLIDNAYSANNSNLINLDTTNPTAAPQEPVRDFGQLGELLRQHMNEEARVEQASANTQTAQVDTVSTSTSTTSVTTNSVGTSPAAPDDKRTVPVYHTDESINKSIHAMMAMGFSNEGAWLTQLLESVQGNISAALDVMNVSQNRN
# B4: wat (protein)
# chain: MDDPKIMNIMNGMKSLEDHCQLISDVKDESPMQMFYKDKGVFLTGGTGFFGKIIIEKLLRVTEVGQIYLLIRTKKGKDAFARIEDLFNDPVFAKMKQVNPKYRCQITIISGDCSLPGLGISADERETIMENVNIVLHSAATVRFDEKLKMAIAINVHGTKEIIKLAKEIVNLKALVHVSTAFAHCNMRHIQERFYSGTMSGENAFKLSECLDEHTLNTLTPTIIKGYPNTYTFTKVLAENVVQQSAQNLPVTIFRPGIVITTYREPVTGWIDNMYGPCGVIVGIGSGVLRVFTGDMDNKAHIVPVDMCVNALLASAWDIARNKYETPPIYNYVPDAENMVTWRRYMEDGFEYGCDIPMRKSIWYPRFTIVPHMWQYHILCFLYHTLPALVMDAIMVIIGKKPRMMKIYRKIHKLSNVLKYFSSNEFRFDNDNVRKLTEKLDDRDKRLFAFDMRDLDWTNLFRVSLYGLRLYVVKDDPSNIPESIKRYERLKVLHYTTLAVFYALAAWALYALLKLFL
# B5: cid (protein)
# chain: MPRHSRAKRAPRPSANNSKSPNDDDTAFRSPEPEDGTDYGLEFTTSQLTLQDNNRRSSTLRRDAGRRQPAARDSSTSGEEEDQENRYPTTRSPQTRRMTVQQESKTRAAGPVAAQNQTRRRKAANPMSRAKRMDREIRRLQHHPGTLIPKLPFSRLVREFIVKYSDDEPLRVTEGALLAMQESCEMYLTQRLADSYMLTKHRNRVTLEVRDMALMAYICDRGRQF
# B6: CG9588 (protein)
# chain: MAAGTTTKERLERLINAKKQLEAQINRNGQILAANDNVGMSGPLVDAEGFPRNDIDVYQVRLARQTIICLQNDHKELMNQIQTLLNQYHSEIATTDPELVNRASALDLDSDRSPGGANITDLAPARAIVVVNLVSPDSPAERAGLCAGDAILRFGSINSGNFKGDLAQIGELVRNMQSQNVQLKVKRGEQQLDLILVPKTWSGRGLLGCNIVLPPEAMDH
# B7: Cyp12e1 (protein)
# chain: MLSTQWNANKQISRQIYQLCRGLAQKATAVNLEEAKPYADIPGPSKLQLIRAFLPGGLYKNLPVHEMFLDMNRQYGSIFRMPSVAGTDLVLTMNPQDYEVIFRNEGQYPYRRSFEVMDYFKRVHRREVFDGYDGLTSGNGPAWGKMRTAVNPILLQPRNAKLYMTNLVQVSDEFLERIRIIRDPVTQEMPDDFAVDIRHLVIESICSVALNTHLGLLGEQRNNKDIQKLVLALQDVVELGFQLDIMPAFWKYLPMPNFKKLMRSLDTITDFCYFHIGNALKRIEEDAKAGTLNEIGLETSLLEKLARFDRQTAVIIAMDLLFAGADPTLVTLGGILFSLSKSPDKQARLLEEIRGILPNKDSSLTIENMRNLPYLRACIKEGIRMYPIGPGTLRRMPHDVVLSGYRVVAGTDVGIAANYQMANMEQFVPKVREFIPERWLRDESNSHLVGETATPFMYLPFGFGPRSCAGKRIVDMMLEIAISRLVRNFKIGFDYPIENAFKAQFFVQPNIPFKFKFIERNE
# Key:
# Assay in all cases: MAPPIT interaction score (arbitrary units); higher = stronger binary interaction signal, active = hit call of the paper
# PIG-C = settings: MAPPIT configuration: N-C; pair source set: screen_3
# Tsp96F = settings: MAPPIT configuration: N-C; pair source set: screen_4
# PAN3 = settings: pair source set: RRS
# Pbgd = settings: pair source set: RRS
# ScpX = settings: MAPPIT configuration: N-N; pair source set: Curagen_high_conf
# Osi8 = settings: MAPPIT configuration: N-C; pair source set: RRS
# PGRP-LE = settings: MAPPIT configuration: N-N; pair source set: Curagen_low_conf
# Pak3 = settings: MAPPIT configuration: N-C; pair source set: RRS
# 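Note: HEK293T cells with Epo stimulation, STAT-responsive firefly luciferase reporter, fold induction versus unstimulated cells divided by the larger fold induction of two negative controls lacking either bait or prey.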
binder,measurement,setting,value
B1,MAPPIT interaction score,PIG-C,0.119
same,MAPPIT interaction score,Tsp96F,0.231
B2,MAPPIT interaction score,PAN3; MAPPIT configuration: N-C,0.573
same,MAPPIT interaction score,PAN3; MAPPIT configuration: N-N,0.707
B3,MAPPIT interaction score,Pbgd; MAPPIT configuration: N-C,-0.0221
same,MAPPIT interaction score,Pbgd; MAPPIT configuration: N-N,0.0139
same,MAPPIT interaction score,ScpX,0.0182
B4,MAPPIT interaction score,PIG-C,1.02
B5,MAPPIT interaction score,Osi8,-0.541
B6,MAPPIT interaction score,PGRP-LE,0.614
B7,MAPPIT interaction score,Pak3,2.68
